Test systems include SR leukemia; RPMI-8226 leukemia; OVCAR-8 ovarian; OVCAR-5 ovarian; OVCAR-4 ovarian; SK-OV-3 ovarian; IGROV1 ovarian; OVCAR-3 ovarian; HS 578T breast; NCI/ADR-RES ovarian; T-47D breast; BT-549 breast; MDA-MB-435 melanoma; SW-620 colon; MCF7 breast; HCT-116 colon; HCC-2998 colon; KM12 colon.
Test in all cases: NCI-60 one-dose screen, 48 h (100 = growth as untreated, 0 = no growth, -100 = all killed)
Common to all, as to details: 10 µM unless noted

This passage reports growth results from PubChem BioAssay (NCI).

About 83,000 compounds went through this panel and 20% of them were active in at least one assay; those are over-represented in the sample as a whole.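 The endpoint reported here, percent growth, reads 100 for growth as untreated, 0 for no net growth and -100 for all cells dead.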 A number with no mark means an inactive call. Active and inactive are the calls of the source. How the source made its calls: active means growth percent below 10; inactive means the rest.

For the molecule `Cc1nn(-c2ccccc2)c2ncnc(N/N=C/c3cccc(O)c3)c12`, the growth with SR leukemia was 30.8%; in the experiment with RPMI-8226 leukemia, 22.7%; in the experiment with OVCAR-8 ovarian, 59.2%; with OVCAR-5 ovarian it was 77.1%; with OVCAR-4 ovarian, 30.2%; in the experiment with SK-OV-3 ovarian, 88.4%. Besides, the growth was 54.9% in the experiment on IGROV1 ovarian; 41.5% in the experiment with OVCAR-3 ovarian; 56.9% in the experiment with HS 578T breast; 23.3% in the experiment on NCI/ADR-RES ovarian; 17.8% with T-47D breast; 46.8% in the experiment on BT-549 breast. Also, the growth was 3.94% (active) in the experiment on MDA-MB-435 melanoma; 34% in the experiment with SW-620 colon; 17.8% with MCF7 breast; 24% with HCT-116 colon; 72.6% in the experiment with HCC-2998 colon; 29.3% in the experiment on KM12 colon.
With `CCOC(=O)C1=NNC(c2ccc(Cl)cc2)C1C(=O)N1C(=S)NC(=O)C1CC(C)C` (stereo not given), the growth in the experiment on SR leukemia was 96.8%; in the experiment with RPMI-8226 leukemia it was 95%; with OVCAR-8 ovarian, 100%; with OVCAR-5 ovarian, 101%; with OVCAR-4 ovarian, 96.5%; with SK-OV-3 ovarian, 93.5%. Moreover, the growth in the experiment on IGROV1 ovarian was 77.1%; in the experiment with OVCAR-3 ovarian, 113%; in the experiment on HS 578T breast, 98.6%; with NCI/ADR-RES ovarian it was 99.9%; in the experiment with T-47D breast, 89.1%; in the experiment with BT-549 breast, 106%. For the same molecule, the growth in the experiment with MDA-MB-435 melanoma was 104%; in the experiment with SW-620 colon, 95.3%; with MCF7 breast, 91.5%; with HCT-116 colon, 97.8%; in the experiment with HCC-2998 colon, 121%; in the experiment on KM12 colon it was 101%.
In the case of `C#CCn1cccc1CNc1ccc(OC)cc1`, the growth with SR leukemia is -36.1% (active); in the experiment on RPMI-8226 leukemia, -58.8% (active); in the experiment on OVCAR-8 ovarian, -28% (active); with OVCAR-5 ovarian, -89.5% (active); with OVCAR-4 ovarian it was -63.8% (active); in the experiment with SK-OV-3 ovarian, -63.5% (active). The growth is -68.5% (active) with IGROV1 ovarian; -84.7% (active) in the experiment on OVCAR-3 ovarian; -40% (active) with HS 578T breast; -53.1% (active) in the experiment on NCI/ADR-RES ovarian; -55.7% (active) in the experiment with T-47D breast; -83.7% (active) with BT-549 breast. Moreover, the growth in the experiment on MDA-MB-435 melanoma was -54.5% (active); in the experiment on SW-620 colon, -36.2% (active); in the experiment on MCF7 breast, -53.8% (active); in the experiment on HCT-116 colon, -68.7% (active); in the experiment on HCC-2998 colon it was -89% (active); in the experiment on KM12 colon, -72.6% (active).
For the molecule `O=C1[C@H]2Cc3c([nH]c4ccccc34)[C@@H](c3ccc(Br)cc3)N2C(=O)CN1C1CCN(CC2CCCCC2)CC1`, the growth was -67.6% (active) in the experiment on SR leukemia; -35% (active) in the experiment with RPMI-8226 leukemia; -48.5% (active) in the experiment on OVCAR-8 ovarian; -84.6% (active) with OVCAR-5 ovarian; -64% (active) in the experiment with OVCAR-4 ovarian; 64.7% in the experiment on SK-OV-3 ovarian. For the same molecule, the growth in the experiment on IGROV1 ovarian was -82.2% (active); in the experiment with OVCAR-3 ovarian it was -90% (active); in the experiment on HS 578T breast it was -56.4% (active); with NCI/ADR-RES ovarian, -83.8% (active); in the experiment on T-47D breast, 44.7%; with BT-549 breast it was -3.47% (active). The growth was -88% (active) in the experiment on MDA-MB-435 melanoma; -83.4% (active) with SW-620 colon; -99.1% (active) in the experiment with MCF7 breast; -93.2% (active) in the experiment with HCT-116 colon; -98.8% (active) in the experiment on HCC-2998 colon; -90.1% (active) with KM12 colon.
Turning to `Cc1nc2ncc(-c3ccc4ncnc(NCc5ccccc5)c4c3)cc2[nH]1`, the growth is 78.3% with SR leukemia; 75.5% in the experiment on RPMI-8226 leukemia; 76.9% in the experiment with OVCAR-8 ovarian; 42.6% with OVCAR-5 ovarian; 48% in the experiment with OVCAR-4 ovarian; 52.5% in the experiment on SK-OV-3 ovarian. In addition, the growth in the experiment on IGROV1 ovarian was 16.8%; with OVCAR-3 ovarian it was 39.2%; in the experiment with HS 578T breast, 29.2%; with NCI/ADR-RES ovarian, 104%; in the experiment with T-47D breast, 1.3% (active); with BT-549 breast, 57.3%. The growth in the experiment on MDA-MB-435 melanoma was 82.1%; in the experiment with SW-620 colon, 82.3%; with MCF7 breast it was 27.1%; in the experiment on HCT-116 colon, 77.8%; in the experiment on HCC-2998 colon it was 79.2%; in the experiment on KM12 colon, 77.8%.
